Measured values taken from publication PMC7862700, “An all-to-all approach to the identification of sequence-specific readers for epigenetic DNA modifications on cytosine”.

How the values were obtained:
Assay in all cases: DAPPL (digital affinity profiling via proximity ligation, sequencing); 10 mM Tris-HCl pH 7.5, 50 mM NaCl, 1 mM DTT, 4% glycerol, room temperature, 30 min; GST-TFs on glutathione beads, 16-mer random dsDNA library, 0.1% formaldehyde crosslink after washing; high values mean tight binding
Settings in all cases: protein: recombinant; tags: N-terminal GST; dsDNA, one strand shown
FLI1 = target: T1, FLI1 (Homo sapiens, UniProt Q01543 1-452)
T1 sequence: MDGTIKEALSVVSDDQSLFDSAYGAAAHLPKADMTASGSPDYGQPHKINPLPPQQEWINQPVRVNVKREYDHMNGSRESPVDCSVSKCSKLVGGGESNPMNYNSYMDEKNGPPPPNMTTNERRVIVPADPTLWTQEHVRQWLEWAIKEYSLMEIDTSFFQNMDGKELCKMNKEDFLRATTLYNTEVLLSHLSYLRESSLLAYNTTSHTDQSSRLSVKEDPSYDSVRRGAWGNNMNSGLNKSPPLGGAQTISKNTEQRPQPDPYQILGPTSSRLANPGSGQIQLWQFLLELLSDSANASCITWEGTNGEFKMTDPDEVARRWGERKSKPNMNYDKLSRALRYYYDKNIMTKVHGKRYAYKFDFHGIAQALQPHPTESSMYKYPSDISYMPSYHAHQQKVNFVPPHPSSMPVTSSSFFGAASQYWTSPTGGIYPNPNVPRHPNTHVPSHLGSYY
How it was run: (§1)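 Human transcription factors carrying a GST fusion were produced in yeast, bound to glutathione beads, tagged with DNA barcodes and pooled together with a tag-only sample. Each pool was held with 200 nmole of a random double-stranded 16-mer DNA library in Tris/NaCl/DTT/glycerol buffer for 30 min at room temperature, then washed, crosslinked in 0.1% formaldehyde, proximity-ligated with BsaI/T4 ligase (1 h, 37 °C), PCR-amplified and sequenced on an Illumina NextSeq500. Binding signal is the read frequency of each hexamer for a given factor divided by its frequency in the tag-only sample.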

ELK1 = target: T2, ELK1 (Homo sapiens, UniProt P19419 1-428)
T2 sequence: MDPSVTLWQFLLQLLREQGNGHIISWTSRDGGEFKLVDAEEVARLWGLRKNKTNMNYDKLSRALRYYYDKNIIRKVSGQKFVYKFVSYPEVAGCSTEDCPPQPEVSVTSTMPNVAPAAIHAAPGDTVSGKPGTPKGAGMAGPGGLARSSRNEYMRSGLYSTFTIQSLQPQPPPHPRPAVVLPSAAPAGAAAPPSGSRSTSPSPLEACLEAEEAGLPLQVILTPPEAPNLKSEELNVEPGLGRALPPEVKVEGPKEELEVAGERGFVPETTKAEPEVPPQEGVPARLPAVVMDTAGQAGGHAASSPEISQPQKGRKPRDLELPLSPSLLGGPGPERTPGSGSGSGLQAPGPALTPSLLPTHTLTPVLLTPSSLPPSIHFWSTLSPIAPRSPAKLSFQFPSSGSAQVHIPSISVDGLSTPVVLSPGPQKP
How it was run: as §1

GABPA = target: T3, GABPA (Homo sapiens, UniProt Q06546 1-454)
T3 sequence: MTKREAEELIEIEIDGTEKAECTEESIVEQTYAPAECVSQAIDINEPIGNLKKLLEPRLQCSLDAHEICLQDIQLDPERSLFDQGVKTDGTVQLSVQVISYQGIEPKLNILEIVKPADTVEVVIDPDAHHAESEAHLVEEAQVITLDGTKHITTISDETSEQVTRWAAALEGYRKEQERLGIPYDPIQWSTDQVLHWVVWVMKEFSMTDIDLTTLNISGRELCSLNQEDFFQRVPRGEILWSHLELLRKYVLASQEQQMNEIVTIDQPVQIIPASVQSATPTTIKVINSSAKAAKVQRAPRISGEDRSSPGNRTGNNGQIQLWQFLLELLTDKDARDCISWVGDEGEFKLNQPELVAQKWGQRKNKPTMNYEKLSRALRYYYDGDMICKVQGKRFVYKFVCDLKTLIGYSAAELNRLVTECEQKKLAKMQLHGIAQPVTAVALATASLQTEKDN
How it was run: as §1

ERG = target: T4, ERG (Homo sapiens, UniProt P11308 1-479)
T4 sequence: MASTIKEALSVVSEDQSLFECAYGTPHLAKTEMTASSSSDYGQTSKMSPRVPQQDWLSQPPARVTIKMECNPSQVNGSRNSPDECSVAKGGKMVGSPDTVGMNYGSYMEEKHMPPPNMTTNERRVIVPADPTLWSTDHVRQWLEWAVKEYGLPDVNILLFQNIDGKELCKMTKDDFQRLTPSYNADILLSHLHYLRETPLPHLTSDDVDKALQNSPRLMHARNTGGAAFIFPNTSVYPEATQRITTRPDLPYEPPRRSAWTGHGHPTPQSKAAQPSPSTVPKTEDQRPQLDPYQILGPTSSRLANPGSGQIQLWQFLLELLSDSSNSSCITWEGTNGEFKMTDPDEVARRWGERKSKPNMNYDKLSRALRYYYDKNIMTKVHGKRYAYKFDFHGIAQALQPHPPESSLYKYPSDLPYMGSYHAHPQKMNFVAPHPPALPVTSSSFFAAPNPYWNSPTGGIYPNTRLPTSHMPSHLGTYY
How it was run: as §1

ELF1 = ELF1 (Homo sapiens, UniProt P32519 1-619)
How it was run: as §1

EHF = target: T5, EHF (Homo sapiens, UniProt Q9NZC4 1-300)
T5 sequence: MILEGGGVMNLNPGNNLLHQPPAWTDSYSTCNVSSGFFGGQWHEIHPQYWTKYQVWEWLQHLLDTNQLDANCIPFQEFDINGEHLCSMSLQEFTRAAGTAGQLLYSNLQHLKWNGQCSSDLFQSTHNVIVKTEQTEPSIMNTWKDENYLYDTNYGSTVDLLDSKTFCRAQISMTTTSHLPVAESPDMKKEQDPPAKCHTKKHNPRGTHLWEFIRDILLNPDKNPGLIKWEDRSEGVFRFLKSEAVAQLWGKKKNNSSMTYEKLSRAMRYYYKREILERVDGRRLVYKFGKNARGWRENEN
How it was run: as §1

SPI1 = SPI1 (Homo sapiens, UniProt P17947 1-270)
How it was run: as §1

SPIB = SPIB (Homo sapiens, UniProt Q01892 1-262)
How it was run: as §1

ELK3 = target: T6, ELK3 (Homo sapiens, UniProt P41970 1-407)
T6 sequence: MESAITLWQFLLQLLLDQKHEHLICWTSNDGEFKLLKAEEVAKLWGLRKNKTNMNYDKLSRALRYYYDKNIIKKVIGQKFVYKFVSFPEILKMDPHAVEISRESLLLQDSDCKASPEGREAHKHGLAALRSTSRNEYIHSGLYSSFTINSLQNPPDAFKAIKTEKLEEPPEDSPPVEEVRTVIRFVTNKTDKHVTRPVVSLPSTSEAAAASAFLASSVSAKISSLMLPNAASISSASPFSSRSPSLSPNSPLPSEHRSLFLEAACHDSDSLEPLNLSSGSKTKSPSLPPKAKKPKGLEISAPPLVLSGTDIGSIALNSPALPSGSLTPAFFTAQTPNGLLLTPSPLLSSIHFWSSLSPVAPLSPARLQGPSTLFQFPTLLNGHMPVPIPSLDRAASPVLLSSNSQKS
How it was run: as §1

Chain of SPIB (Q01892 whole entry): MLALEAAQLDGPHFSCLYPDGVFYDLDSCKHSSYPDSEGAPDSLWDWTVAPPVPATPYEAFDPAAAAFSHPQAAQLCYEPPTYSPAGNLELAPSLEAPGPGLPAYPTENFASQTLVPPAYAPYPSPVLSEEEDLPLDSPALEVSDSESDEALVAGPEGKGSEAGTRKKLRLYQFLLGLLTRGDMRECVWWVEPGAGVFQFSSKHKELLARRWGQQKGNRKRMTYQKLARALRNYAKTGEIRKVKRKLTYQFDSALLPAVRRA
Chain of ELF1 (P32519 whole entry): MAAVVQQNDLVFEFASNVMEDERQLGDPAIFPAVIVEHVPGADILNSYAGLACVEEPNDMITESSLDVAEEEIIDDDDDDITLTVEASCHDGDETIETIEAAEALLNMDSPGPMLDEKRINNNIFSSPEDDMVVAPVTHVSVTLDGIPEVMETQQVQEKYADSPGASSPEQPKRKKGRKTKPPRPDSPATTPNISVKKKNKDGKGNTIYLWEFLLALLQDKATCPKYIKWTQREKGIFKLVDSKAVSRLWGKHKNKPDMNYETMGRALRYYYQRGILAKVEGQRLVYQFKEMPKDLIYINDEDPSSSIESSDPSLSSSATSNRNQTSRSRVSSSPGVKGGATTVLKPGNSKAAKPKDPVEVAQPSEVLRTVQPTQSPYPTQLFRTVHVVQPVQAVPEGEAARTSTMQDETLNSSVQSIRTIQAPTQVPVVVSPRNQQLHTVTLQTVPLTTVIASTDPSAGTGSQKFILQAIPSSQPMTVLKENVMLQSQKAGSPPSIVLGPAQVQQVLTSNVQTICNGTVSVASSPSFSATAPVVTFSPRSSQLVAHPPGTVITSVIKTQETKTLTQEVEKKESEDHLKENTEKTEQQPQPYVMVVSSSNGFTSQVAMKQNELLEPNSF

GCGTTT
binding signal (FLI1): 1.1 fold enrichment (6-mer frequency, TF over GST control) | binding signal (ELK1): 1.04 fold enrichment (6-mer frequency, TF over GST control) | binding signal (GABPA): 1.11 fold enrichment (6-mer frequency, TF over GST control) | binding signal (ERG): 1.14 fold enrichment (6-mer frequency, TF over GST control) | binding signal (ELF1): 1.08 fold enrichment (6-mer frequency, TF over GST control) | binding signal (EHF): 1.14 fold enrichment (6-mer frequency, TF over GST control) | binding signal (SPI1): 1.05 fold enrichment (6-mer frequency, TF over GST control) | binding signal (SPIB): 1.13 fold enrichment (6-mer frequency, TF over GST control) | binding signal (ELK3): 1.2 fold enrichment (6-mer frequency, TF over GST control)

CGTACC
binding signal (FLI1): 1.24 fold enrichment (6-mer frequency, TF over GST control) | binding signal (ELK1): 1.15 fold enrichment (6-mer frequency, TF over GST control) | binding signal (GABPA): 1.18 fold enrichment (6-mer frequency, TF over GST control) | binding signal (ERG): 1.12 fold enrichment (6-mer frequency, TF over GST control) | binding signal (ELF1): 1.15 fold enrichment (6-mer frequency, TF over GST control) | binding signal (EHF): 1.15 fold enrichment (6-mer frequency, TF over GST control) | binding signal (SPI1): 1.14 fold enrichment (6-mer frequency, TF over GST control) | binding signal (SPIB): 1.12 fold enrichment (6-mer frequency, TF over GST control) | binding signal (ELK3): 1.21 fold enrichment (6-mer frequency, TF over GST control)

TGCACT
binding signal (FLI1): 1.37 fold enrichment (6-mer frequency, TF over GST control) | binding signal (ELK1): 1.58 fold enrichment (6-mer frequency, TF over GST control) | binding signal (GABPA): 1.4 fold enrichment (6-mer frequency, TF over GST control) | binding signal (ERG): 1.43 fold enrichment (6-mer frequency, TF over GST control) | binding signal (ELF1): 1.42 fold enrichment (6-mer frequency, TF over GST control) | binding signal (EHF): 1.3 fold enrichment (6-mer frequency, TF over GST control) | binding signal (SPI1): 1.68 fold enrichment (6-mer frequency, TF over GST control) | binding signal (SPIB): 1.21 fold enrichment (6-mer frequency, TF over GST control) | binding signal (ELK3): 1.26 fold enrichment (6-mer frequency, TF over GST control)

CGTCTT
binding signal (FLI1): 1.46 fold enrichment (6-mer frequency, TF over GST control) | binding signal (ELK1): 1.43 fold enrichment (6-mer frequency, TF over GST control) | binding signal (GABPA): 1.33 fold enrichment (6-mer frequency, TF over GST control) | binding signal (ERG): 1.37 fold enrichment (6-mer frequency, TF over GST control) | binding signal (ELF1): 1.35 fold enrichment (6-mer frequency, TF over GST control) | binding signal (EHF): 1.41 fold enrichment (6-mer frequency, TF over GST control) | binding signal (SPI1): 1.45 fold enrichment (6-mer frequency, TF over GST control) | binding signal (SPIB): 1.5 fold enrichment (6-mer frequency, TF over GST control) | binding signal (ELK3): 1.28 fold enrichment (6-mer frequency, TF over GST control)

GTATCA
binding signal (FLI1): 1.14 fold enrichment (6-mer frequency, TF over GST control) | binding signal (ELK1): 1.07 fold enrichment (6-mer frequency, TF over GST control) | binding signal (GABPA): 1.18 fold enrichment (6-mer frequency, TF over GST control) | binding signal (ERG): 1.05 fold enrichment (6-mer frequency, TF over GST control) | binding signal (ELF1): 1.05 fold enrichment (6-mer frequency, TF over GST control) | binding signal (EHF): 1.1 fold enrichment (6-mer frequency, TF over GST control) | binding signal (SPI1): 1.06 fold enrichment (6-mer frequency, TF over GST control) | binding signal (SPIB): 1.02 fold enrichment (6-mer frequency, TF over GST control) | binding signal (ELK3): 1.1 fold enrichment (6-mer frequency, TF over GST control)

CCTCAT
binding signal (FLI1): 1.35 fold enrichment (6-mer frequency, TF over GST control) | binding signal (ELK1): 1.3 fold enrichment (6-mer frequency, TF over GST control) | binding signal (GABPA): 1.34 fold enrichment (6-mer frequency, TF over GST control) | binding signal (ERG): 1.34 fold enrichment (6-mer frequency, TF over GST control) | binding signal (ELF1): 1.35 fold enrichment (6-mer frequency, TF over GST control) | binding signal (EHF): 1.39 fold enrichment (6-mer frequency, TF over GST control) | binding signal (SPI1): 1.67 fold enrichment (6-mer frequency, TF over GST control) | binding signal (SPIB): 1.33 fold enrichment (6-mer frequency, TF over GST control) | binding signal (ELK3): 1.23 fold enrichment (6-mer frequency, TF over GST control)

CTCCGT
binding signal (FLI1): 1.32 fold enrichment (6-mer frequency, TF over GST control) | binding signal (ELK1): 1.28 fold enrichment (6-mer frequency, TF over GST control) | binding signal (GABPA): 1.22 fold enrichment (6-mer frequency, TF over GST control) | binding signal (ERG): 1.16 fold enrichment (6-mer frequency, TF over GST control) | binding signal (ELF1): 1.21 fold enrichment (6-mer frequency, TF over GST control) | binding signal (EHF): 1.15 fold enrichment (6-mer frequency, TF over GST control) | binding signal (SPI1): 1.19 fold enrichment (6-mer frequency, TF over GST control) | binding signal (SPIB): 1.13 fold enrichment (6-mer frequency, TF over GST control) | binding signal (ELK3): 1.38 fold enrichment (6-mer frequency, TF over GST control)

TGGCAG
binding signal (FLI1): 1.19 fold enrichment (6-mer frequency, TF over GST control) | binding signal (ELK1): 1.09 fold enrichment (6-mer frequency, TF over GST control) | binding signal (GABPA): 1.07 fold enrichment (6-mer frequency, TF over GST control) | binding signal (ERG): 1.01 fold enrichment (6-mer frequency, TF over GST control) | binding signal (ELF1): 1.06 fold enrichment (6-mer frequency, TF over GST control) | binding signal (EHF): 1.11 fold enrichment (6-mer frequency, TF over GST control) | binding signal (SPI1): 1.1 fold enrichment (6-mer frequency, TF over GST control) | binding signal (SPIB): 1.12 fold enrichment (6-mer frequency, TF over GST control) | binding signal (ELK3): 1.21 fold enrichment (6-mer frequency, TF over GST control)
